Test results taken from paper PMC5540273 (PLoS ONE, 2017).

Each compound was assayed on CLK3. Details: concentration: 1 μM, replicates: in singlicate; n = 1.
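Note: KINOMEscan kinase panel screen.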

Row | Structure (SMILES) | %Inh [%]
1 | O=C(Nc1cccc(Oc2ccc3nc(NC(=O)C4CC4)cn3n2)c1)c1ccccc1C(F)(F)F | 32
2 | CC(C)c1nc(-c2cccc(NS(=O)(=O)c3c(F)cccc3F)c2F)c(-c2ccnc(Nc3ccc(N4CCOCC4)nc3)n2)s1 [GSK2008607] | 0
3 | Nc1ncc(-c2cccnc2)c2scc(-c3ccc4c(c3)CCN4C(=O)Cc3ccccc3)c12 [GSK683281] | 19
4 | Cn1cc(-c2ccc3c(c2)CCN3C(=O)Cc2cccc(F)c2)c2c(N)ncnc21 [GSK2603358] | 0
5 | Cl.NC(=O)c1cccc(Nc2nccc(Nc3ccc(Oc4c(Cl)cccc4Cl)c(Cl)c3)n2)c1 [GW659009] | 0
6 | COCCOCCOc1cc2ncc3c4ccc(C#N)cc4[nH]c3c2cc1OC | 14
7 | COc1cccc(-c2ccc3c(NC(=O)C4CC4)n[nH]c3n2)c1 [SB-710903] | 0
8 | Nc1ncc(-c2ccc3nccc(-c4ccncc4)c3c2)cc1S(=O)(=O)N1CCOCC1 [GSK1627798] | 55
9 | Cc1ccc(C(=O)N2CC[C@@H](O)C2)cc1-n1c(C)cc(OCc2ccc(F)cc2F)c(Br)c1=O | 0
10 | O=C(O)C(F)(F)F.O=C(O)C(F)(F)F.O=c1[nH]ccc2nc(N[C@@H]3CCCNC3)nc(Nc3ccc(S(=O)(=O)N4CCOCC4)cc3)c12 [GSK2177277] | 41
11 | COc1cc(Nc2nccc(-c3c(-c4cccc(NC(=O)c5c(F)cccc5F)c4)nn4ncccc34)n2)cc(OC)c1OC [GSK327238] | 0
12 | COc1cccc(C2=C(Nc3ccc(Cl)c(C(=O)O)c3)C(=O)NC2=O)c1 [SB-390769] | 0
13 | Cc1ccc(C(=O)Nc2ccc(Nc3ccnc4cc(-c5nccs5)ccc34)cc2O)cc1.Cl [GW494702] | 0
14 | CCn1c(-c2nonc2N)nc2c(C#CC(C)(C)O)nc(OC[C@H](N)c3ccccc3)cc21 [GSK943949] | 15
15 | COC(=O)Nc1nc2cc(Oc3ccc(NC(=O)Nc4cc(C(F)(F)F)ccc4F)cn3)ccc2[nH]1.Cl.Cl [GW681170] | 0
16 | Cl.Cl.NCC(NCc1ccc(-c2ccnc3[nH]ccc23)s1)c1ccccc1 (centres unmarked) [GSK1321565] | 45
17 | O=c1[nH]cc(-c2ccc(N3CCOCC3)cc2)c2sc(-c3cn[nH]c3)cc12 [GSK2276055] | 37
18 | c1ccc(-c2cnc3nccnn23)cc1 [AH20685] | 0
19 | COc1cc(Nc2nccc(-c3c(-c4cccc(NC(=O)c5c(F)cccc5F)c4)nn4ccccc34)n2)cc(OC)c1OC [GSK323521] | 31

The compounds below were run on CLK4. Details: concentration: 1 μM, replicates: in singlicate; n = 1.

Row | Structure (SMILES) | %Inh [%]
20 | Cc1ccc(C)c(NC(=O)NC2CCN(c3ccnc(Nc4ccc(F)cc4)n3)C2)c1 (centres unmarked) [GSK1379720] | 0
21 | Cl.Cl.NCC(NC(=O)c1cc(-c2ccccc2)c(-c2ccnc3[nH]ccc23)s1)c1ccccc1 (centres unmarked) [GSK1321561] | 19
22 | CN(C)Cc1ccc(-c2ccc3c(Nc4ccc(Oc5ccccn5)cc4)ccnc3c2)o1 [GW567148] | 0
23 | COc1cccc(C(=O)Nc2cccc(Oc3ccc4nc(NC(=O)C5CC5)cn4n3)c2)c1 | 0
24 | CNC(=O)c1ccccc1Nc1nc(Nc2ccc(N3CCOCC3)cc2)ncc1Cl.Cl [GSK1576028] | 98.8
25 | C[C@@H]1CC[C@@H](C(=O)Nc2ccccc2)CN1c1cc(-c2ccc3c(N)n[nH]c3c2)nc(N)n1 [GSK2286062] | 16
26 | Cn1cc(-c2ccc3c(c2)CCN3C(=O)Cc2cccc(Cl)c2)c2c(N)ncnc21 [GSK2606590] | 14
27 | FC(F)(F)c1ccc(/C=C/c2cncnc2Nc2ccc3[nH]c(Cc4ccccc4)nc3c2)cc1 [GW709199] | 0
28 | COc1cccc(NC(=O)NC2CCN(c3ccnc(Nc4cc(OC)c(OC)c(OC)c4)n3)C2)c1 (centres unmarked) [GSK1379763] | 0
29 | Fc1ccc(-c2ncn(C3CCNCC3)c2-c2ccnc(Oc3ccc(-c4ccccc4)cc3)n2)cc1 [SB-245391] | 0
30 | Oc1cc(Nc2ccnc3cc(I)ccc23)ccc1F [GW552771] | 9
31 | COC(=O)Nc1nc2ccc(Oc3ccc(NC(=O)Nc4cc(C(F)(F)F)ccc4F)cc3)cc2n1C.Cl [GW692089] | 0
32 | CC(=O)N1CCN(c2ccc(Nc3nccc(-c4sc(C(C)C)nc4-c4cccc(NS(=O)(=O)c5cccc(Cl)c5)c4)n3)cn2)CC1 [GSK1660437] | 17
33 | Cl.Cl.NCC(C(=O)Nc1cc(Br)c(-c2ccnc3[nH]ccc23)s1)c1ccccc1 (centres unmarked) [GSK1269851] | 61
34 | CC(C)(C)c1ccc2nccc(Nc3cccc(O)c3)c2c1 [GW856795] | 0
35 | NCCCC(NC(=O)c1cc(Br)c(-c2ccnc3[nH]ccc23)s1)c1ccccc1.O=C(O)C(F)(F)F.O=C(O)C(F)(F)F (centres unmarked) [GSK1287544] | 45
36 | Cl.c1ccc(-c2ccc3c(Nc4ccc5[nH]ncc5c4)ccnc3c2)nc1 [GW440137] | 21
37 | c1ccc(Oc2ccc(Nc3ccnc4cc(-c5ccc(CNCCN6CCOCC6)o5)ccc34)cc2)nc1 [GW567145] | 0
38 | O=C(Nc1cccc(Oc2ccc3nc(NC(=O)C4CC4)cn3n2)c1)c1ccccc1C(F)(F)F | 0

Row | Structure (SMILES) | %Inh [%]
39 | CC(C)c1nc(-c2cccc(NS(=O)(=O)c3c(F)cccc3F)c2F)c(-c2ccnc(Nc3ccc(N4CCOCC4)nc3)n2)s1 [GSK2008607] | 0
40 | Nc1ncc(-c2cccnc2)c2scc(-c3ccc4c(c3)CCN4C(=O)Cc3ccccc3)c12 [GSK683281] | 18
41 | Cn1cc(-c2ccc3c(c2)CCN3C(=O)Cc2cccc(F)c2)c2c(N)ncnc21 [GSK2603358] | 39
42 | Cl.NC(=O)c1cccc(Nc2nccc(Nc3ccc(Oc4c(Cl)cccc4Cl)c(Cl)c3)n2)c1 [GW659009] | 34
43 | COCCOCCOc1cc2ncc3c4ccc(C#N)cc4[nH]c3c2cc1OC | 76
44 | COc1cccc(-c2ccc3c(NC(=O)C4CC4)n[nH]c3n2)c1 [SB-710903] | 20
45 | Nc1ncc(-c2ccc3nccc(-c4ccncc4)c3c2)cc1S(=O)(=O)N1CCOCC1 [GSK1627798] | 54
46 | Cc1ccc(C(=O)N2CC[C@@H](O)C2)cc1-n1c(C)cc(OCc2ccc(F)cc2F)c(Br)c1=O | 0
47 | O=C(O)C(F)(F)F.O=C(O)C(F)(F)F.O=c1[nH]ccc2nc(N[C@@H]3CCCNC3)nc(Nc3ccc(S(=O)(=O)N4CCOCC4)cc3)c12 [GSK2177277] | 79
48 | COc1cc(Nc2nccc(-c3c(-c4cccc(NC(=O)c5c(F)cccc5F)c4)nn4ncccc34)n2)cc(OC)c1OC [GSK327238] | 2
49 | COc1cccc(C2=C(Nc3ccc(Cl)c(C(=O)O)c3)C(=O)NC2=O)c1 [SB-390769] | 17
50 | Cc1ccc(C(=O)Nc2ccc(Nc3ccnc4cc(-c5nccs5)ccc34)cc2O)cc1.Cl [GW494702] | 0
51 | CCn1c(-c2nonc2N)nc2c(C#CC(C)(C)O)nc(OC[C@H](N)c3ccccc3)cc21 [GSK943949] | 8
52 | COC(=O)Nc1nc2cc(Oc3ccc(NC(=O)Nc4cc(C(F)(F)F)ccc4F)cn3)ccc2[nH]1.Cl.Cl [GW681170] | 61
53 | Cl.Cl.NCC(NCc1ccc(-c2ccnc3[nH]ccc23)s1)c1ccccc1 (centres unmarked) [GSK1321565] | 88
54 | O=c1[nH]cc(-c2ccc(N3CCOCC3)cc2)c2sc(-c3cn[nH]c3)cc12 [GSK2276055] | 89
55 | c1ccc(-c2cnc3nccnn23)cc1 [AH20685] | 11
56 | COc1cc(Nc2nccc(-c3c(-c4cccc(NC(=O)c5c(F)cccc5F)c4)nn4ccccc34)n2)cc(OC)c1OC [GSK323521] | 18
